This is part of a sample that, as a whole, favours compounds with a hit. Of some 79,000 tested, about 15% had one in any assay. Activity calls are given as the source filed them. Rule as the data show it: active = growth inhibition above about 70%; inactive = the rest.

A short description of the first experiment: NCI Yeast Anticancer Drug Screen. Data for the rad18 strain (AID 177). The note with it: S. cerevisiae rad18 mutant growth inhibition; at 11.0 µM; active compounds read high. An outline of the steps:
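Measured value is growth inhibition of a yeast strain bearing a DNA repair alteration, referenced to vehicle-treated cells.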
As for `COc1ccc2nc(N/N=C/c3sccc3C)cc(C)c2c1`, the growth inhibition was 8% (inactive).
Still for that read-out and setting: to `O=C(O)/C=C\C(=O)NNc1ccc(Br)cc1` belongs 98% (active); to `S=c1[nH]nc(Cc2ccccc2)c(=S)[nH]1`, 42% (inactive); to `COc1ccc2nc3cccc([N+](=O)[O-])c3c(NCCCO)c2c1`, 96% (active).
On the same count and under the same terms, to `CCN(CC)CCSc1c2ccccc2nc2cc(NCC(=O)Nc3ccccc3-c3ccccc3NC(=O)CNc3ccc4c(SCCN(CC)CC)c5ccccc5nc4c3)ccc12` belongs 11% (inactive); to `Cc1ccc(N(C=O)c2c([N+](=O)[O-])cc([N+](=O)[O-])c3c2=[N+]([O-])CN=3)cc1`, 47% (inactive); to `COc1ccc(C(=O)OCCc2ccccc2)cc1`, 0% (inactive).
Same read-out and setting: to `COc1ccc(C(=O)NCCN(C)C)c2nc3ccccc3cc12` belongs 11% (inactive); to `NCC(O)CSCc1ccc(Cl)cc1` (centres undefined), 0% (inactive).
Take `CN(C)/N=N/c1nc[nH]c1C(N)=O`: the growth inhibition was 8% (inactive).
With `O=c1[nH]c(=O)n(CCCO)cc1F`, the growth inhibition is -4% (inactive).
Still for that read-out and setting: the value for `COc1ccc(/C(=N/O)c2ccccc2C2=Nc3ccccc3C(NCc3ccccc3)O2)cc1C` (centres undefined) was 11% (inactive); that for `CCCC(=O)OC(OC(=O)CCC)c1ccc([N+](=O)[O-])o1` was 42% (inactive).
Regarding `O=C(/C(=C/c1ccccc1)CBr)c1ccccc1`, the growth inhibition was 81% (active).
For the compound `O=C(Cc1ccccc1F)NC1=C(Cl)C(=O)c2ccccc2C1=O`, the growth inhibition was 25% (inactive).
For `Cc1cccc(N2CCN(C(=O)/C(=C/c3ccccc3)NC(=O)c3ccccc3)CC2)c1`, the growth inhibition was 5% (inactive).
Take `c1cc(Nc2ccc3c(c2)OCO3)c2cc(C3CCCCC3)ccc2n1`: the growth inhibition was -14% (inactive).
The same measure, in the same setting: to `Cc1ccc2nc(N/N=C/c3ccc(C)s3)cc(C)c2c1` belongs 2% (inactive); to `COc1cc(NCCCCCNC(C)C)c2ncccc2c1Cl`, -1% (inactive); to `COc1ccc2cc(CN3CCC(C4CCN(Cc5ccc6cc(OC)ccc6c5)CC4)CC3)ccc2c1`, 3% (inactive).
Regarding `CC(=O)O/N=C/c1c2ccccc2cc2ccccc12`, the growth inhibition was 11% (inactive).
Consider `CC[C@@]1(OC(=O)CN(C)C)C(=O)OCc2c1cc1n(c2=O)Cc2cc3ccccc3nc2-1`, for which the growth inhibition was 60% (inactive).
Still for that read-out and setting: to `CC1(C)CC(=O)C(C(CC(c2ccccc2)c2cc3c(cc2O)OCO3)C2=C(O)CC(C)(C)CC2=O)=C(O)C1` (centres undefined) belongs 28% (inactive); to `CCCCCCC(CCl)c1sc(-c2csc(CCNC(=O)OC(C)(C)C)n2)nc1C(=O)OC` (centres undefined), 16% (inactive).
Same read-out and setting: the value for `CCOC(=O)C1=C(C)NC(C)=C(C(=O)OCC)C1c1cccc([N+](=O)[O-])c1` was 33% (inactive).
Still for that read-out and setting: to `Cc1ccc2c(/C=C/c3ccc(N(C)C)cc3)ccnc2c1C` belongs -12% (inactive).
In the case of `O=C1C(Br)=CC(Br)(Br)C=C1Br`, the growth inhibition was 26% (inactive).

Still in this experiment, the particulars now being: S. cerevisiae rad18 mutant growth inhibition; at 33.0 µM; active compounds read high.
As to `COc1ccc2nc(N/N=C/c3sccc3C)cc(C)c2c1`, the growth inhibition is 98% (active).
Take `O=C(O)/C=C\C(=O)NNc1ccc(Br)cc1`: the growth inhibition was 98% (active).
For the compound `S=c1[nH]nc(Cc2ccccc2)c(=S)[nH]1`, the growth inhibition is 94% (active).
For `COc1ccc2nc3cccc([N+](=O)[O-])c3c(NCCCO)c2c1`, the growth inhibition was 96% (active).
Same read-out and setting: to `CCN(CC)CCSc1c2ccccc2nc2cc(NCC(=O)Nc3ccccc3-c3ccccc3NC(=O)CNc3ccc4c(SCCN(CC)CC)c5ccccc5nc4c3)ccc12` belongs 69% (inactive).
Take `Cc1ccc(N(C=O)c2c([N+](=O)[O-])cc([N+](=O)[O-])c3c2=[N+]([O-])CN=3)cc1`: the growth inhibition was 91% (active).
Consider `COc1ccc(C(=O)OCCc2ccccc2)cc1`, for which the growth inhibition is 9% (inactive).
On the same count and under the same terms, to `COc1ccc(C(=O)NCCN(C)C)c2nc3ccccc3cc12` belongs -5% (inactive); to `NCC(O)CSCc1ccc(Cl)cc1` (centres undefined), -2% (inactive); to `CN(C)/N=N/c1nc[nH]c1C(N)=O`, 42% (inactive).
Same read-out and setting: to `O=c1[nH]c(=O)n(CCCO)cc1F` belongs 13% (inactive); to `COc1ccc(/C(=N/O)c2ccccc2C2=Nc3ccccc3C(NCc3ccccc3)O2)cc1C` (centres undefined), 67% (inactive).
Still for that read-out and setting: the value for `CCCC(=O)OC(OC(=O)CCC)c1ccc([N+](=O)[O-])o1` was 85% (active).
As to `O=C(/C(=C/c1ccccc1)CBr)c1ccccc1`, the growth inhibition was 96% (active).
As for `O=C(Cc1ccccc1F)NC1=C(Cl)C(=O)c2ccccc2C1=O`, the growth inhibition was 34% (inactive).
Same read-out and setting: the value for `Cc1cccc(N2CCN(C(=O)/C(=C/c3ccccc3)NC(=O)c3ccccc3)CC2)c1` was 51% (inactive); that for `c1cc(Nc2ccc3c(c2)OCO3)c2cc(C3CCCCC3)ccc2n1` was -16% (inactive).
With `Cc1ccc2nc(N/N=C/c3ccc(C)s3)cc(C)c2c1`, the growth inhibition was 99% (active).
In the case of `COc1cc(NCCCCCNC(C)C)c2ncccc2c1Cl`, the growth inhibition is 5% (inactive).
On the same count and under the same terms, to `COc1ccc2cc(CN3CCC(C4CCN(Cc5ccc6cc(OC)ccc6c5)CC4)CC3)ccc2c1` belongs 22% (inactive); to `CC(=O)O/N=C/c1c2ccccc2cc2ccccc12`, 54% (inactive); to `CC[C@@]1(OC(=O)CN(C)C)C(=O)OCc2c1cc1n(c2=O)Cc2cc3ccccc3nc2-1`, 92% (active).
Still for that read-out and setting: the value for `CC1(C)CC(=O)C(C(CC(c2ccccc2)c2cc3c(cc2O)OCO3)C2=C(O)CC(C)(C)CC2=O)=C(O)C1` (centres undefined) was 82% (active); that for `CCCCCCC(CCl)c1sc(-c2csc(CCNC(=O)OC(C)(C)C)n2)nc1C(=O)OC` (centres undefined) was 65% (inactive).
Regarding `CCOC(=O)C1=C(C)NC(C)=C(C(=O)OCC)C1c1cccc([N+](=O)[O-])c1`, the growth inhibition was 60% (inactive).
Consider `Cc1ccc2c(/C=C/c3ccc(N(C)C)cc3)ccnc2c1C`, for which the growth inhibition is 29% (inactive).
Take `O=C1C(Br)=CC(Br)(Br)C=C1Br`: the growth inhibition is 95% (active).

Values taken from PubChem BioAssay (NCI).
